The source of these data is PubChem BioAssay (NCATS).

The target of assay [1] is Cytochrome P450 3A7 (Homo sapiens) (UniProt P24462). In words: Cytochrome P450 family 3 subfamily A member 7 (CYP3A7) small molecule antagonists: luciferase biochemical qHTS assay (AID 1963596). Note: % is set by controls: 0 for no effect and ±100 for the full control effect; nearly all actives have a fitted effect of over 40% in size. The conditions noted are these: P450-Glo CYP3A7 enzyme luminescence, 1 h; series mostly up to 57.4 µM. Summed up:
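Luminescence from luciferin released by CYP3A7 from a proluciferin substrate, read 20 min after detection reagent. Compound and enzyme-substrate mix sat 10 min before NADPH regeneration solution; reaction ran 1 h at room temperature.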
In general terms: qHTS replaces the single test concentration by a dilution series.

Assay [2] can be described thus: Viability qHTS for spleen associated tyrosine kinase inhibitor (SYKi) naive MV4-11 cells (AID 1963823). Note: nearly all actives have a fitted effect of over 40% in size. Note: potency is the fitted concentration of half-maximal effect. The conditions noted are these: MV4-11 AML viability, CellTiter-Glo luminescence, 72 h; series mostly up to 45 µM. Summed up:
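CellTiter-Glo luminescence, 10 min room-temperature incubation, gave viability. Cells: naive MV4-11 (500/well), treated 72 hr at 37 C, 5% CO2.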

Assay [3] in a line: Viability qHTS for spleen associated tyrosine kinase inhibitor (SYKi) drug resistant MV4-11 cells (AID 1963824). Note: nearly all actives have a fitted effect of over 35% in size. Note: potency is the fitted concentration of half-maximal effect. The following applies: SYKi-resistant MV4-11 viability, CellTiter-Glo, 72 h; series mostly up to 45 µM. Summed up:
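SYK-inhibitor-resistant MV4-11 AML cells were seeded at 500 per well onto compound and cultured 72 hours (37 °C, 5% CO2). CellTiter-Glo was then added, and after 10 min at room temperature, luminescence gave viability.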

A short description of assay [4]: Quantitative highthroughput screen to assess conditional lethalithy of NOMO1 cells grown in RPMI1640 with untreated serum (RPMI+s) (AID 1963876).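 For Viability: 100% = DMSO wells and 0% = empty wells without cells.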 Note: nearly all actives have a fitted effect of over 35% in size. Note: potency is the fitted concentration of half-maximal effect. The following applies: NOMO1 AML cells in RPMI+serum, CellTiter-Glo viability, 48 h; series mostly up to 45.8 µM. Summed up:
(§1)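 Each medium arm—HPLM with 10% dialyzed FBS, or RPMI1640 with 5 mM glucose and 10% untreated or dialyzed FBS—was screened against an 11-point, 3-fold compound titration for 48 h at 37 °C, with CellTiter-Glo luminescence as endpoint.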

Assay [5] in a line: Quantitative highthroughput screen to assess conditional lethalithy of NOMO1 cells grown in RPMI1640 with dialyzed fetal bovine serum (RPMI+ds) (AID 1963877).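 For Viability: 100% = DMSO control wells and 0% = empty wells.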 Note: nearly all actives have a fitted effect of over 30% in size. Note: potency is the fitted concentration of half-maximal effect. The following applies: NOMO1 in RPMI+dialyzed FBS viability, ATP luminescence, 48 h; series mostly up to 45.8 µM. In a few lines:
as §1

The nature of assay [6]: Quantitative highthroughput screen to assess conditional lethalithy of NOMO1 cells grown in Human Plasma-Like Medium with dialyzed fetal bovine serum (HPLM+ds) (AID 1963878).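 For Viability: 100% = DMSO wells and 0% = empty wells on each plate.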 Note: nearly all actives have a fitted effect of over 35% in size. Note: potency is the fitted concentration of half-maximal effect. The following applies: NOMO1 AML cells in HPLM+ds, CellTiter-Glo viability, 48 h; series mostly up to 45.8 µM. Summed up:
as §1
On the technique in general: ATP-based viability assays read luminescence as a measure of living cells.

A short description of assay [7]: Quantitative highthroughput screen to assess conditional lethalithy of P12 Ichikawa cells grown in Human Plasma-Like Medium with dialyzed fetal bovine serum (HPLM+ds) (AID 1963879). Note: nearly all actives have a fitted effect of over 35% in size. Note: potency is the fitted concentration of half-maximal effect. The conditions noted are these: ATP luminescence, 48 h; Potency: viability; series mostly up to 45.8 µM. In a few lines:
as §1

A short description of assay [8]: Quantitative highthroughput screen to assess conditional lethalithy of P12 Ichikawa cells grown in RPMI1640 with dialyzed fetal bovine serum (RPMI+ds) (AID 1963880).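 For Viability: 100% = DMSO wells and 0% = empty wells on each plate.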 Note: nearly all actives have a fitted effect of over 35% in size. Note: potency is the fitted concentration of half-maximal effect. The conditions noted are these: ATP luminescence, 48 h; Potency: P12-Ichikawa viability; series mostly up to 45.8 µM. Summed up: as §1
Assay [9] can be described thus: Quantitative highthroughput screen to assess conditional lethalithy of P12 Ichikawa cells grown in RPMI1640 with untreated serum (RPMI+s) (AID 1963881).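 For Viability: 100% = DMSO wells and 0% = empty wells without cells.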 Note: nearly all actives have a fitted effect of over 35% in size. Note: potency is the fitted concentration of half-maximal effect. The following applies: ATP luminescence, 48 h; Potency: viability; series mostly up to 45.8 µM. Summed up:
as §1

Assay [10] is described as follows: Quantitative highthroughput screen to assess conditional lethalithy of SEM cells grown in Human Plasma-Like Medium with dialyzed fetal bovine serum (HPLM+ds) (AID 1963882). Note: nearly all actives have a fitted effect of over 35% in size. Note: potency is the fitted concentration of half-maximal effect. The following applies: SEM B-ALL cells in HPLM+ds, CellTiter-Glo viability, 48 h; series mostly up to 45.8 µM. Summed up: as §1
Assay [11] is described as follows: Quantitative highthroughput screen to assess conditional lethalithy of SEM cells grown in RPMI1640 with unreated serum (RPMI+s) (AID 1963883).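 For Viability: 100% = DMSO wells and 0% = empty wells without cells.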 Note: nearly all actives have a fitted effect of over 35% in size. Note: potency is the fitted concentration of half-maximal effect. The following applies: SEM B-ALL cells, CellTiter-Glo viability, 48 h; series mostly up to 45.8 µM. In a few lines: as §1
Assay [12] in a line: Quantitative highthroughput screen to assess conditional lethalithy of SEM cells grown in RPMI1640 with dialyzed fetal bovine serum (RPMI+ds) (AID 1963884).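 For Viability: 100% = DMSO control wells and 0% = empty wells without cells.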 Note: nearly all actives have a fitted effect of over 35% in size. Note: potency is the fitted concentration of half-maximal effect. The conditions noted are these: SEM B-ALL cells, RPMI+dialyzed FBS, CellTiter-Glo viability, 48 h; series mostly up to 45.8 µM. Summed up: as §1
A short description of assay [13]: Cellular viability qHTS for adrenocortical cancer (ACC) cell line SW-13 (AID 1963989).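 Note: cells grown in serum-free medium with ITS supplement; % is set by controls: 0 for no effect and ±100 for the full control effect; nearly all actives have a fitted effect of over 65% in size.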 The following applies: SW-13 ACC cells viability, CellTiter-Glo, 48 h; activity (max response): active compounds read low. In a few lines: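 IC50 and maximal-response values come from four-parameter logistic fits of titration data. SW-13 cells in serum-free medium received compounds (up to 46 uM final) for 48 h before CellTiter-Glo luminescence.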

Assay [14] can be described thus: Cellular viability qHTS for adrenocortical cancer (ACC) cell line NCI-H295R (AID 1963990).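 Note: 0% = DMSO only wells and -100% = full killing with cytotoxic reference compound; nearly all actives have a fitted effect of over 60% in size.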 The conditions noted are these: CellTiter-Glo ATP luminescence, 48 h; series mostly up to 46.1 µM. In a few lines: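 Adrenocortical carcinoma cells, suspended at 300 000 cells/mL in serum-free DMEM plus ITS, rested overnight before pin transfer of compound. After two days' incubation, ATP-dependent luminescence was recorded and curve-fitted.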

Molecules are shown by their SMILES. Where “and” joins values, the source holds several entries; their conditions need not be identical. Equal values may be shown once. Inconclusive results are not listed. A number with no mark means an inactive call. Calls of active or inactive are those of the source. Calls come from the whole dose curve; as a rule, active = well fitted curve in the direction sought with a large enough effect; inconclusive = small, poorly fitted or top-dose-only effect, or another doubt; inactive = no such curve, though single readings can be large; an effect the other way counts as inactive or inconclusive.

Cytochrome P450 3A7 (Homo sapiens), sequence (P24462 whole entry, looked up): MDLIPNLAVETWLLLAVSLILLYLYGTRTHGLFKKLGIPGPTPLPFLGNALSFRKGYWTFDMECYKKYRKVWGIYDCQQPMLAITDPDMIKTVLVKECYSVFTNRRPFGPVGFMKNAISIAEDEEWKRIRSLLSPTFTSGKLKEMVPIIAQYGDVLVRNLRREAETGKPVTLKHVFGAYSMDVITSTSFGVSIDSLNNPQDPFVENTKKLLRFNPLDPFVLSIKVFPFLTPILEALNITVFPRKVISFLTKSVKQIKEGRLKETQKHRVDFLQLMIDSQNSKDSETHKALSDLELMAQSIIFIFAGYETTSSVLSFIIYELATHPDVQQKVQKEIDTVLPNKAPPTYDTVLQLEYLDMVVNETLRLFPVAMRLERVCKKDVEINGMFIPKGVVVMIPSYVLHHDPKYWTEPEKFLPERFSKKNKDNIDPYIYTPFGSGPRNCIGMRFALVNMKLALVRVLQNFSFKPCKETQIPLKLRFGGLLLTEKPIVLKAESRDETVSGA

For `CC1(C)OC[C@@H]2O[C@@]3(C(=O)O)OC(C)(C)O[C@H]3[C@@H]2O1`, the Potency result in [1], in assay [2] and in assay [3] was “inactive” each time.
Take `CCn1c(=O)c(-c2ccn[nH]2)cc2c(C)nc(N)nc21`: the Potency entry in assay [1] was “inactive”. For the same molecule, the Potency in assay [2] is 1.46 µM (active); in assay [3], 2.91 µM (active).
With `Nc1nc(F)nc2c1ncn2[C@@H]1O[C@H](CO)[C@@H](O)[C@@H]1O`, the Potency entry in [1] was “inactive”. The Potency was 10.5 µM (active) and 16.8 µM (active) and 14.6 µM (active) in assay [2]; 13.2 µM (active) and 14.6 µM (active) in assay [3]; 469 nM (active) in [4]; 372 nM (active) in [5]; 418 nM (active) in assay [6]; 469 nM (active) in assay [7]. Besides, the Potency in [8] is 372 nM (active); in assay [9] it was 526 nM (active); in assay [10], 93.5 nM (active); in [11] it was 105 nM (active); in assay [12] it was 74.3 nM (active).
For the molecule `c1cc(OCCCN2CCCCC2)ccc1CN1CCCCC1`, the Potency result in assay [1], in assay [2] and in [3] was “inactive” throughout.
In the case of `CCNC(=O)Nc1ccc(-c2nc3c(c(N4CCOC[C@@H]4C)n2)CCN(c2ncccn2)C3)cc1`, in assay [1], the Potency entry is “inactive”. Moreover, the Potency was 0.13 µM (active) in [2] and 0.164 µM (active) in [3].
Take `CN(C)S(=O)(=O)c1ccc(NC(=S)N2CCC(C(O)(c3ccccc3)c3ccccc3)CC2)cc1`: in [1], the Potency entry was “inactive”. Further, the Potency in assay [2] is 16.4 µM (active); in assay [3] it was 18.4 µM (active).
In the case of `CC(C)NCC(O)COc1ccc(COCCOC(C)C)cc1` (stereo not given), the Potency entry in [1], in assay [2], in assay [3], in [4], in assay [5] and in [6] was “inactive” in each case. Further, the Potency result in [7], in assay [8], in assay [9], in [10], in [11] and in [12] was “inactive” throughout. The Potency entry in assay [14] is “inactive”. Further, the activity (max response) in assay [13] is 0.903%.
For `COc1cc2ncnc(Nc3cc(Br)c(O)c(Br)c3)c2cc1OC`, the Potency entry in assay [1], in assay [4], in [5], in assay [6], in [7] and in assay [8] was “inactive” each time. The Potency result in assay [9], in assay [10], in assay [11] and in assay [14] was “inactive” in each case. For the same molecule, the Potency in [2] was 11.8 µM (active) and 11.6 µM (active); in assay [3], 13.2 µM (active) and 9.2 µM (active).
As for `CC(C)Cc1ccc(C(C)C(=O)O)cc1` (stereo not given), the Potency entry in assay [1], in assay [2], in assay [3], in assay [4], in assay [5] and in assay [6] was “inactive” in each case. For the same molecule, the Potency result in [7], in [8], in assay [9] and in assay [14] was “inactive” each time. Also, the Potency in assay [11] is 12900 nM (active). For the same molecule, the activity (max response) in assay [13] was 8.32% and 2.38%.
For `NS(=O)(=O)c1cc2c(cc1Cl)NCNS2(=O)=O`, the Potency entry in assay [1], in [2], in [3], in [4], in assay [5] and in [6] was “inactive” throughout. In addition, the Potency entry in assay [7], in assay [8], in [9], in assay [10], in assay [11] and in assay [12] was “inactive” each time. Besides, the Potency result in assay [14] is “inactive”. In assay [13], the activity (max response) is 11.9% and 0.967%.
On to `O=c1oc2c(O)c(O)cc3c(=O)oc4c(O)c(O)cc1c4c23`, for which the Potency result in assay [1], in [2], in assay [3], in assay [4], in assay [5] and in assay [6] was “inactive” throughout. The Potency result in assay [7], in assay [8], in assay [9], in assay [10], in [11] and in [12] was “inactive” each time. Also, the Potency result in assay [14] is “inactive”. Further, in assay [13], the activity (max response) was 9.27% and 2.22%.
For the molecule `O=C(OC1C[C@H]2CC[C@@H](C1)[N+]21CCCC1)C(O)(c1ccccc1)c1ccccc1` (stereo not given in full), the Potency entry in [1], in assay [2], in assay [3], in assay [4], in [5] and in [6] was “inactive” each time. The Potency result in [7], in assay [8], in assay [9], in assay [10], in assay [11] and in assay [12] was “inactive” each time. In assay [14], the Potency entry was “inactive”.
Take `Cc1cnc(NC(=O)C2=C(O)c3ccccc3S(=O)(=O)N2C)s1`: the Potency result in [1], in assay [2], in assay [3], in assay [4], in assay [5] and in assay [6] was “inactive” each time. Also, the Potency entry in [7], in assay [8], in assay [9], in assay [11], in [12] and in [14] was “inactive” each time. For the same molecule, the activity (max response) in [13] is 12.3% [middle of 4 runs].
Take `N=C(N=C(N)N)N1CCOCC1`: the Potency entry in assay [1], in [2], in [3], in [4], in [5] and in assay [6] was “inactive” in each case. Moreover, the Potency entry in assay [7], in assay [8], in [9], in assay [10], in assay [11] and in [12] was “inactive” each time. Further, the Potency entry in assay [14] is “inactive”. For the same molecule, the activity (max response) in assay [13] was -4.25%.
For the molecule `CC(=O)OCC(CCn1cnc2cnc(N)nc21)COC(C)=O`, the Potency entry in [1], in assay [2], in assay [3], in assay [4], in assay [5] and in assay [6] was “inactive” throughout. Moreover, the Potency result in assay [7], in assay [8], in assay [10], in assay [11], in [12] and in [14] was “inactive” throughout.
Turning to `C1Cc2[nH]nc(-c3nn[nH]n3)c2C1`, the Potency entry in assay [1], in assay [2], in assay [3], in assay [4], in assay [5] and in assay [6] was “inactive” each time. Further, the Potency entry in assay [7], in assay [8], in assay [9], in assay [10], in assay [12] and in assay [14] was “inactive” each time. In assay [13], the activity (max response) was 1.5%.
With `COc1ccc(-c2ccc3cc(C(=O)O)ccc3c2)cc1C12CC3CC(CC(C3)C1)C2`, the Potency result in [1], in [4], in assay [5], in assay [6], in assay [7] and in assay [8] was “inactive” throughout. The Potency result in assay [9], in [11] and in [14] was “inactive” throughout. Besides, the values for the Potency in [2] and in [3] were 0.211 µM (active) and 1.32 µM (active), respectively. For the same molecule, the activity (max response) in assay [13] is -2.5% and -9.37%.
